Some test systems named below: HCT-15 colon; HT29 colon; SNB-75 CNS; SNB-19 CNS; U251 CNS; PC-3 prostate; SK-MEL-5 melanoma; UACC-62 melanoma; LOX IMVI melanoma; SK-MEL-28 melanoma; SK-MEL-2 melanoma; EKVX NSCLC; SN12C renal; UO-31 renal; TK-10 renal; ACHN renal; CAKI-1 renal; A498 renal; MOLT-4 leukemia; CCRF-CEM leukemia.
Experiment in all cases: NCI-60 one-dose screen, 48 h (100 = growth as untreated, 0 = no growth, -100 = all killed)
Holding throughout (conditions): 10 µM unless noted

The structures appear in SMILES notation. This is part of a sample that, as a whole, favours compounds with a hit. Of some 83,000 tested, about 20% had one in any assay.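 Values shown are percent growth following 48 h exposure of cells in 96-well plates to a single concentration of compound; below 10 was considered active.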 A number with no mark means an inactive call. Active and inactive are the calls of the source.

With `COC(=O)CC/C(C)=N\Nc1ccc([N+](=O)[O-])cc1`, the growth in the assay on HCT-15 colon was 34.8%; in the assay on HT29 colon, 46.6%; in the assay on SNB-75 CNS, 91.5%; with SNB-19 CNS it was 99.4%; in the assay with U251 CNS, 68.4%; in the assay with PC-3 prostate, 45.8%. Also, the growth in the assay with SK-MEL-5 melanoma is 73.8%; in the assay on UACC-62 melanoma it was 26.6%; in the assay with LOX IMVI melanoma, 16.2%; in the assay with SK-MEL-28 melanoma, 96%; in the assay on SK-MEL-2 melanoma, 57.3%; in the assay on EKVX NSCLC, 59.2%. The growth with SN12C renal is 81.9%; in the assay with UO-31 renal, 35.5%; in the assay on TK-10 renal, 63.3%; in the assay on ACHN renal it was 36.2%; in the assay with CAKI-1 renal it was 41.4%; in the assay with A498 renal, 77.3%. Besides, the growth in the assay with MOLT-4 leukemia was 34%.
Regarding `O=C(O)C(=Cc1c2ccccc2cc2ccccc12)C(=O)O`, the growth was 106% in the assay with HCT-15 colon; 105% in the assay with HT29 colon; 104% in the assay on SNB-75 CNS; 101% with SNB-19 CNS; 101% in the assay on U251 CNS; 97.2% in the assay on PC-3 prostate. In addition, the growth is 104% in the assay on SK-MEL-5 melanoma; 93.5% in the assay on UACC-62 melanoma; 86.8% with LOX IMVI melanoma; 114% with SK-MEL-28 melanoma; 104% in the assay with SK-MEL-2 melanoma; 104% in the assay with EKVX NSCLC. Further, the growth is 101% in the assay on SN12C renal; 82% with UO-31 renal; 93.3% with TK-10 renal; 97.6% with ACHN renal; 99.9% in the assay on CAKI-1 renal; 83.3% with A498 renal. In the assay with MOLT-4 leukemia, the growth was 92.4%.
As to `C=C1C(=O)O[C@H]2[C@H]1CC/C(Cn1cc(-c3ccc(N)cc3)nn1)=C\CC[C@@]1(C)O[C@@H]21`, the growth in the assay on HCT-15 colon was -46.9% (active); with HT29 colon, -59.4% (active); in the assay with SNB-75 CNS, 25.6%; in the assay with SNB-19 CNS, 61.3%; in the assay with U251 CNS, 34.1%; with PC-3 prostate, 24.1%. Also, the growth in the assay on SK-MEL-5 melanoma was 35.3%; with UACC-62 melanoma it was -37.4% (active); in the assay with LOX IMVI melanoma it was -63.6% (active); in the assay with SK-MEL-28 melanoma, -17% (active); with SK-MEL-2 melanoma it was 41.9%; in the assay with EKVX NSCLC, -19.9% (active). Besides, the growth in the assay with SN12C renal was -7.63% (active); in the assay with UO-31 renal, -74.3% (active); in the assay with TK-10 renal, 17.9%; with ACHN renal, 3.22% (active); in the assay with CAKI-1 renal, 16.7%; in the assay on A498 renal it was 44.1%. Moreover, the growth in the assay on CCRF-CEM leukemia was -17.7% (active); in the assay with MOLT-4 leukemia, 5.77% (active).
For the molecule `CCOC(=O)/C=C\C(=O)NC(N)=O`, the growth is 99.9% in the assay on HCT-15 colon; 104% in the assay on HT29 colon; 99.3% with SNB-75 CNS; 106% in the assay on SNB-19 CNS; 94% in the assay with U251 CNS; 83.5% with PC-3 prostate. Further, the growth in the assay with SK-MEL-5 melanoma is 105%; in the assay on UACC-62 melanoma it was 99.3%; in the assay on LOX IMVI melanoma, 91.8%; in the assay on SK-MEL-28 melanoma, 118%; in the assay on SK-MEL-2 melanoma, 101%; in the assay with EKVX NSCLC, 98.8%. Further, the growth with SN12C renal was 103%; in the assay on UO-31 renal, 90.8%; with TK-10 renal, 97.8%; in the assay on ACHN renal, 112%; with CAKI-1 renal, 96%; with A498 renal, 107%. In the assay with MOLT-4 leukemia, the growth was 86.5%.
On to `CCO/C=N/NC(=O)c1ccncc1`, for which the growth was 108% in the assay with HCT-15 colon; 101% in the assay on HT29 colon; 93.3% in the assay on SNB-75 CNS; 105% with SNB-19 CNS; 105% in the assay on U251 CNS; 97.3% in the assay with PC-3 prostate. In addition, the growth is 104% with SK-MEL-5 melanoma; 107% in the assay on UACC-62 melanoma; 98.7% with LOX IMVI melanoma; 108% in the assay on SK-MEL-28 melanoma; 102% in the assay on SK-MEL-2 melanoma; 102% in the assay on EKVX NSCLC. For the same molecule, the growth in the assay with SN12C renal is 111%; with UO-31 renal, 98.9%; with TK-10 renal it was 103%; in the assay on ACHN renal it was 108%; in the assay with CAKI-1 renal it was 100%; with CCRF-CEM leukemia it was 106%. In the assay with MOLT-4 leukemia, the growth is 107%.
Take `CC(C)(C)OC(=O)N1C/C(=C\c2cccs2)C(=O)/C(=C/c2cccs2)C1`: the growth with HCT-15 colon was 85.1%; in the assay with HT29 colon, 86.4%; with SNB-75 CNS it was 78.9%; in the assay with SNB-19 CNS, 94.5%; with U251 CNS, 83.7%; with PC-3 prostate, 74.7%. Moreover, the growth in the assay on SK-MEL-5 melanoma was 87.9%; in the assay on UACC-62 melanoma it was 66.7%; in the assay with LOX IMVI melanoma, 90.9%; in the assay on SK-MEL-28 melanoma, 106%; in the assay with SK-MEL-2 melanoma, 95.6%; in the assay on EKVX NSCLC, 99.5%. Also, the growth in the assay with SN12C renal is 93.6%; in the assay with UO-31 renal, 71.4%; in the assay on TK-10 renal it was 110%; with ACHN renal, 97.2%; with CAKI-1 renal it was 67.2%; in the assay on A498 renal it was 81.9%. Besides, the results for the growth with CCRF-CEM leukemia and in the assay on MOLT-4 leukemia were 51.7% and 69.4%, respectively.
For `O=C(Cc1n[nH]c(=O)c2ccccc12)OCc1c(Cl)cccc1Cl`, the growth with HCT-15 colon is 43.6%; in the assay with HT29 colon, 51.4%; in the assay on SNB-75 CNS, 90%; in the assay on SNB-19 CNS, 105%; in the assay with U251 CNS it was 54%; in the assay on PC-3 prostate, 80.5%. For the same molecule, the growth is 56.9% with SK-MEL-5 melanoma; 70.4% with UACC-62 melanoma; 47.1% with LOX IMVI melanoma; 112% with SK-MEL-28 melanoma; 35.5% in the assay on SK-MEL-2 melanoma; 154% with EKVX NSCLC. In addition, the growth is 102% with SN12C renal; 103% in the assay with UO-31 renal; 99% with TK-10 renal; 74.7% with ACHN renal; 107% in the assay with CAKI-1 renal; 91.3% in the assay on A498 renal. In addition, the growth in the assay on CCRF-CEM leukemia is 61%; in the assay on MOLT-4 leukemia, 32.9%.
With `O=C(C[N+](=O)[O-])c1ccc(Cl)cc1`, the growth with HCT-15 colon was 103%; in the assay on HT29 colon, 113%; in the assay on SNB-75 CNS, 94.9%; in the assay with SNB-19 CNS, 111%; with U251 CNS it was 107%; in the assay on PC-3 prostate it was 97.3%. Besides, the growth in the assay on SK-MEL-5 melanoma is 104%; in the assay on UACC-62 melanoma it was 101%; in the assay with LOX IMVI melanoma it was 96.4%; in the assay with SK-MEL-28 melanoma, 106%; with SK-MEL-2 melanoma, 119%; in the assay with EKVX NSCLC, 107%. Besides, the growth in the assay on SN12C renal was 107%; in the assay on UO-31 renal, 90.3%; in the assay on TK-10 renal it was 109%; in the assay with ACHN renal it was 111%; with CAKI-1 renal, 95.2%; in the assay with A498 renal, 108%. Besides, the growth in the assay with CCRF-CEM leukemia is 104%; with MOLT-4 leukemia it was 106%.

Values taken from PubChem BioAssay (NCI).
